Test results as given in PubChem BioAssay (NCATS).
Results filed as inconclusive are left out. The source made the active and inactive calls. Unless noted, calls follow the shape of the dose curve; as a rule, active = well fitted curve in the direction sought with a large enough effect; inconclusive = small, poorly fitted or top-dose-only effect, or another doubt; inactive = no such curve, though single readings can be large; an effect the other way counts as inactive or inconclusive. Numbered stars: 1 amine (or outer) side, 2 acyl side, 3 side chain; on linkers, the order of the positions; unused ones are H or OH. Bridge positions count the residues as written; N and C are the ends. Square brackets hold non-standard residues; d marks the D form. Peptide text beside a SMILES is read from it. I, II: the chains in the order shown. Actinocin(9to1) = Cc1c2oc3c(C)ccc(C(=O)[*:1])c3nc-2c(C(=O)[*:2])c(N)c1=O; NMeV = CN[C@H](C(=O)O)C(C)C; Sar = CNCC(=O)O

Experiments:
[1] = target: Glutathione peroxidase 1 (Homo sapiens) (UniProt P07203); experiment: Primary qHTS Assay for Inhibitors of Recombinant Selenoprotein Glutathione Peroxidase 1 (GPX1) (AID 1845191); also: nearly all actives have a fitted effect of over 65% in size; as to activity, negative = inhibition: % is scaled to controls: 0 for no effect and ±100 for the full control effect
Chain of Glutathione peroxidase 1 (Homo sapiens) (P07203 whole entry, looked up): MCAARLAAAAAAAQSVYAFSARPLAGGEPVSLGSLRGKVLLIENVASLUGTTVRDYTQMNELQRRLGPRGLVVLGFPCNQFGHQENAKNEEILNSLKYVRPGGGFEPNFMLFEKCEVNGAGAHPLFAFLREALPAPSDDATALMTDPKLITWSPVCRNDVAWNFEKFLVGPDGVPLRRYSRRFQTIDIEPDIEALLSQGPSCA
Procedure, shortened: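 GR-coupled assay: compounds preincubated 30 min at room temperature with GPX1, then reaction started with CHP; final 10 nM GPX1, 1 mM GSH, 0.5 mM CHP, 0.5 mM NADPH, 100 nM GR, 0.01% BSA, pH 7.5 Tris buffer. NADPH fluorescence (340/450 nm) read at 0 and 15 min.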

[2] = target: Phospholipid hydroperoxide glutathione peroxidase GPX4 (Homo sapiens) (UniProt P36969); experiment: Primary qHTS Assay for Inhibitors of Recombinant Selenoprotein Glutathione Peroxidase 4 (GPX4) (AID 1845192); also: nearly all actives have a fitted effect of over 65% in size
Chain of Phospholipid hydroperoxide glutathione peroxidase GPX4 (Homo sapiens) (P36969 whole entry, looked up): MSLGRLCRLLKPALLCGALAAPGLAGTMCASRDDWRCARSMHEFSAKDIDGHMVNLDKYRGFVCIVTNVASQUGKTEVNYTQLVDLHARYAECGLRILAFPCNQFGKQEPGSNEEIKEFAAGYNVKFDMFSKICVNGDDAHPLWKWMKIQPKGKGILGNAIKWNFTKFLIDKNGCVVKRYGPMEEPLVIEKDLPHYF
Procedure, shortened: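 GR-coupled assay: recombinant GPX4 preincubated 30 min with compound at room temperature; final 200 nM GPX4, 1 mM GSH, 0.5 mM cumene hydroperoxide, 0.5 mM NADPH, 100 nM GR, 0.01% BSA, pH 7.5 Tris. NADPH fluorescence (340/450 nm) read at 0 and 15 min.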

[3] = qHTS profiling for inhibitors of Plasmodium falciparum proliferation (AID 504749); also: nearly all actives have a fitted effect of over 60% in size; also: potency is read from the fitted curve at half-maximal effect;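 as to activity, negative = inhibition: 0% = DMSO vehicle and full inhibition = artemisinin control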; conditions: P. falciparum in erythrocytes, SYBR Green DNA, 72 h
Procedure, shortened: (§1)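 Readout was DNA-dye fluorescence from lysed cultures, ex 485/em 535 nm. Parasitized red cells had grown 72 h with compound; data scaled between 0.29 uM artemisinin and DMSO wells and corrected using vehicle-only plates.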

3D7 = experiment: as above; conditions: P. falciparum in erythrocytes, SYBR Green DNA, 72 h; series mostly up to 28.7 µM
Procedure, shortened: as §1

[4] = qHTS drug screen for cell cycle checkpoint inhibitors in PARPi-resistant BRCA-mutant ovarian cancer cell lines. (AID 1963452; calls by dose curve; also: potency is read from the fitted curve at half-maximal effect); conditions: PEO1/OlaR viability, CellTiter-Glo luminescence, 96 h; for Z-AUC: stronger effect = lower value
Procedure, shortened: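 PEO1, PEO4 and PEO1/OlaR ovarian cancer cells, 600 per well, exposed 96 h at 37C to a dilution series. Viability read by CellTiter-Glo luminescence, normalized to DMSO and empty wells; activity summarized as Z-AUC.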

[5] = target: Cytochrome P450 2D6 (Homo sapiens) (UniProt P10635); experiment: qHTS for inhibitors of CYP2D6 against the NCATS DSHEA and TCM libraries (AID 1919972); also: % is scaled to controls: 0 for no effect and ±100 for the full control effect
Chain of Cytochrome P450 2D6 (Homo sapiens) (P10635 whole entry, looked up): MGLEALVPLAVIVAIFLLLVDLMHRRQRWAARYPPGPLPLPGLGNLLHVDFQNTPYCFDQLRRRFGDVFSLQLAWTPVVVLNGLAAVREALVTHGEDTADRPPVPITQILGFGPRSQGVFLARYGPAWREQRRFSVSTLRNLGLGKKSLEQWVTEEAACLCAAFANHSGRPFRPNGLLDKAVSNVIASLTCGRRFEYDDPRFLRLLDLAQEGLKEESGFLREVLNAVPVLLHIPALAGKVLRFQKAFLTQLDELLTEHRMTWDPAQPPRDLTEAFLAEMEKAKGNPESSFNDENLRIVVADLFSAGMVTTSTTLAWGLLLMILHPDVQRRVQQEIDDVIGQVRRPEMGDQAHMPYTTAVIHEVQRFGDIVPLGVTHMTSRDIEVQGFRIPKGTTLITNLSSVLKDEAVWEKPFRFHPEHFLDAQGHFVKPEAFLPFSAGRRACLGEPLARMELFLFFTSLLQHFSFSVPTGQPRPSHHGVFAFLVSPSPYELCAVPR
Procedure, shortened: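 Steps: enzyme plus luciferin substrate dispensed; test substances pinned; 15 min RT; 1x NADPH regenerating solution added, 30–45 min RT protected from light; detection reagent, 30 min RT; luminescence measured. Minus-enzyme wells as background.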

[6] = target: Cytochrome P450 2C9 (Homo sapiens) (UniProt P11712); experiment: qHTS for inhibitors of CYP2C9 against the NCATS DSHEA and TCM libraries (AID 1919973);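 also: luminogenic pro-luciferin CYP2C9 substrate turned into luciferin with NADPH regeneration; % is scaled to controls: 0 for no effect and ±100 for the full control effect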
Chain of Cytochrome P450 2C9 (Homo sapiens) (P11712 whole entry, looked up): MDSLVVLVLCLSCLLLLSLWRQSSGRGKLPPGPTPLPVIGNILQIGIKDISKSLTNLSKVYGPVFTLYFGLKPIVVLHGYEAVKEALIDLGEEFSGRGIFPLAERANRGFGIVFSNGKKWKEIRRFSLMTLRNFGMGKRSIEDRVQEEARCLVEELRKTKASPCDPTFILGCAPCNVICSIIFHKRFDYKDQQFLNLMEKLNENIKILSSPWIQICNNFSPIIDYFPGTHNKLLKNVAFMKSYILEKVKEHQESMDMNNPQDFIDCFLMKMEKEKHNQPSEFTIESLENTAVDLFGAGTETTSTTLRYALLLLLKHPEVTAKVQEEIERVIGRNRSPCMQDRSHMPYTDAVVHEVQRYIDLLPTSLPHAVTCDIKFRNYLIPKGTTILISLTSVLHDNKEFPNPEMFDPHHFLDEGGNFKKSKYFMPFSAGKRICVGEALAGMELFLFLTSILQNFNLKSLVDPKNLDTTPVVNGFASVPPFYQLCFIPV
Procedure, shortened: (§2)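 Luminescent P450-Glo readout. Enzyme plus pro-luciferin substrate in manufacturer buffer (typically 100 mM KPO4); 15 min RT preincubation; 1x NADPH regenerating system, 30-45 min RT in the dark; detection reagent 30 min.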

[7] = target: Cytochrome P450 2C19 (Homo sapiens) (UniProt P33261); experiment: qHTS for inhibitors of CYP2C19 against the NCATS DSHEA and TCM libraries (AID 1919974);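 also: luminescence from luciferin released by CYP2C19 oxidation of a pro-luciferin substrate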; also: potency is read from the fitted curve at half-maximal effect
Chain of Cytochrome P450 2C19 (Homo sapiens) (P33261 whole entry, looked up): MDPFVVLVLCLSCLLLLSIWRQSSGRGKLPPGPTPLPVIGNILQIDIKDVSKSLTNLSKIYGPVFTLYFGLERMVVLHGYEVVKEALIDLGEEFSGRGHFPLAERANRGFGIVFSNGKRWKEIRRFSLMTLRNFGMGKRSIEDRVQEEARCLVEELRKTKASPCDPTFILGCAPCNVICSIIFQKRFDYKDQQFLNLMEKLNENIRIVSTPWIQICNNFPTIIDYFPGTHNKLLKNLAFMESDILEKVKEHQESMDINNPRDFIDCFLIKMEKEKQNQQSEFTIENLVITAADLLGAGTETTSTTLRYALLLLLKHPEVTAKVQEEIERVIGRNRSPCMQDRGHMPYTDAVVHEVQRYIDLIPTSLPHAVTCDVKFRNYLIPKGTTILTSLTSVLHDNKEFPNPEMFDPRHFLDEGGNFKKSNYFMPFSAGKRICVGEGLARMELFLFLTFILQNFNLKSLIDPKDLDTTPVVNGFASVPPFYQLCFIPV
Procedure, shortened: as §2

[8] = KB-3-1 P-gp reporter qHTS against the NCATS DSHEA and TCM libraries (AID 1919975); also: 0% is about no effect
Procedure, shortened: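 Parental KB-3-1 human cervical adenocarcinoma cells (500 cells/well, DMEM + 10% FBS) were treated with substances for ~72 h at 37C; viability was read by CellTiter-Glo luminescence.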

[9] = target: Cytochrome P450 1A2 (Homo sapiens) (UniProt P05177); experiment: qHTS for inhibitors of CYPIA2 against the NCATS DSHEA and TCM libraries (AID 1919976);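 also: light from luciferin formed by CYP1A2 from a pro-luciferin substrate; % is scaled to controls: 0 for no effect and ±100 for the full control effect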
Chain of Cytochrome P450 1A2 (Homo sapiens) (P05177 whole entry, looked up): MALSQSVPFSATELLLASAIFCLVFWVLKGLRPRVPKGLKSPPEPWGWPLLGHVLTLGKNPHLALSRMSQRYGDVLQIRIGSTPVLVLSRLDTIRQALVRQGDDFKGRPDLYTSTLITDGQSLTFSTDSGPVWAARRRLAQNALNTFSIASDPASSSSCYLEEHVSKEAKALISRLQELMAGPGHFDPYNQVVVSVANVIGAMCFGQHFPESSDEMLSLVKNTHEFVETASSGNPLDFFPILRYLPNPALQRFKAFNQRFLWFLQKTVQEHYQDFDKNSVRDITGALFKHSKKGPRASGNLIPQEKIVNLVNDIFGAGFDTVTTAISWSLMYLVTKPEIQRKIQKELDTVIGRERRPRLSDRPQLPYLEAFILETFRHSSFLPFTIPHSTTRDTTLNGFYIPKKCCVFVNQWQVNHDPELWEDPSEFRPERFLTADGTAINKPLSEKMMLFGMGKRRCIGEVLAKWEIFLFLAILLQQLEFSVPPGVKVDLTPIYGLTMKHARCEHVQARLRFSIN
Procedure, shortened: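 Human CYP1A2 with its pro-luciferin substrate in supplier buffer (typically 100 mM KPO4) was pre-incubated with compounds 15 min at RT. Reaction was started with 1x NADPH regeneration solution and run 30-45 min at RT in the dark, then luminescence was read after P450-Glo detection reagent (30 min RT).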

[10] = qHTS Counterscreen for compound interference against the NCATS DSHEA and TCM libraries (AID 1919978); conditions: firefly luciferase detection reagent interference, luminescence; also: % of control where 0% means no effect
Procedure, shortened: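 D-luciferin (1 uM final) or 100 mM potassium phosphate buffer alone was preincubated 15 min at RT with compounds (19.5 nM to 39.8 uM final). Luciferin detection reagent was then added and luminescence read after 30 min at RT.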

[11] = Dual reporter qHTS for agonist of Pregnane X Receptor (hPXR) against the NCATS DSHEA and TCM libraries: Fluorescence readout (AID 1920058); also: 0% is about no effect
Procedure, shortened: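 hPXR-Luc HepG2 cells (2000/well) in phenol red-free medium with charcoal-stripped FBS attached for 5 h, then were exposed to compounds for about 24 h at 37 °C. Viability was read by CellTiter-Fluor fluorescence (Ex/Em 405/540 nm) after 1 h.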

[12] = target: Nuclear receptor subfamily 1 group I member 2 (Homo sapiens) (UniProt O75469); experiment: Dual reporter qHTS for agonist of Pregnane X Receptor (hPXR) against the NCATS DSHEA and TCM libraries: Luminescence readout (AID 1920059); also: 0% is about no effect
Chain of Nuclear receptor subfamily 1 group I member 2 (Homo sapiens) (O75469 whole entry, looked up): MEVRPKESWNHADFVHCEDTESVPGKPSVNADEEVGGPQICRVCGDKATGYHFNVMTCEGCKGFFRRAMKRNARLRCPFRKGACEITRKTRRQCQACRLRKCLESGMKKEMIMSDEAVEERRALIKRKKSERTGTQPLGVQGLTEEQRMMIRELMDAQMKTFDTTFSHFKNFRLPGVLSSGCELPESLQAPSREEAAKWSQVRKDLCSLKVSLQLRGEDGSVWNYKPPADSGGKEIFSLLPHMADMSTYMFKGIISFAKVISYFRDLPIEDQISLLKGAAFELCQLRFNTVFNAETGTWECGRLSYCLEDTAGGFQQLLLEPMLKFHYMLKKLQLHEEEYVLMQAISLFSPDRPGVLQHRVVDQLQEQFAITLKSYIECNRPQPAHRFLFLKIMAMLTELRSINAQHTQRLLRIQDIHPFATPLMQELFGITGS
Procedure, shortened: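 hPXR-Luc HepG2 cells, 2000/well in 5% charcoal-stripped FBS medium, attached 5 h, then exposed 24 h at 37C to compounds. Viability by CellTiter-Fluor, then luciferase luminescence with ONE-Glo.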

[13] = target: Nuclear receptor subfamily 1 group I member 2 (Homo sapiens) (UniProt O75469); experiment: Dual reporter qHTS for antagonist of Pregnane X Receptor (hPXR) against the NCATS DSHEA and TCM libraries: Luminescence Readout (AID 1920060); also: 0% is about no effect
Procedure, shortened: (§3)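 Rifampicin-stimulated (2 uM final) hPXR-luciferase HepG2 cells were treated for 24 h with DSNP/TCM substances. Viability came from CellTiter-Fluor fluorescence, reporter activity from ONE-Glo luminescence.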

[14] = Dual reporter qHTS for antagonist of Pregnane X Receptor (hPXR) against the NCATS DSHEA and TCM libraries: Fluorescence Readout (AID 1920061); also: 0% is about no effect
Procedure, shortened: as §3

[15] = target: Luciferin 4-monooxygenase (Photinus pyralis) (UniProt P08659); experiment: Primary firefly luciferase (FLuc) qHTS assay for identification of artifact compounds. (AID 1845220); conditions: outcome: dose series up to 54.1 µM;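 also: plate controls were DMSO vehicle for no effect and no enzyme for full effect; nearly all actives have a fitted effect of over 60% in size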
Procedure, shortened: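 Titrated compounds were incubated 15 min at RT, protected from light, with luciferin and ATP at 10 uM; reaction started with 10 nM FLuc, luminescence imaged at 5 min, and concentration-response fitted by Hill equation.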

[16] = Primary fluorescence-based thiol-reactive (MSTI) qHTS assay for identification of artifact compounds. (AID 1845221);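 also: thiol-reactive compounds lower the probe fluorescence signal; nearly all actives have a fitted effect of over 65% in size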
Procedure, shortened: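 Reactivity toward the thiol probe MSTI (4 uM) is scored by fluorescence at Ex/Em 525/598 nm after 1 h at room temperature. Acetyl-MSTI and MSTI define the activity scale.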

[17] = test system: Nanoluciferase (engineered Oplophorus gracilirostris luciferase); experiment: Primary Nanoluciferase (NLuc) qHTS assay for identification of artifact compounds. (AID 1845222);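 also: NLuc secreted into diluted conditioned medium of S16 cells; 0% = DMSO and -100% = no enzyme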
Procedure, shortened: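 qHTS format, against NLuc in S16 cell-conditioned medium. Nano-Glo substrate 1:100 was added after 15 min at room temperature. Luminescence was taken after a further 5 min.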

[18] = Primary redox qHTS assay for identification of artifact compounds. (AID 1845223);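 also: 0% = DMSO and 100% = reference compound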
Procedure, shortened: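 Amplex Red (25 uM) and HRP (250 mU/mL) in HBSS, with compounds for 15 min, then 250 uM DTT for 30 min, room temperature, dark. Fluorescence 525/598 nm read; normalized to DMSO and 10 uM DA3003; Hill fit.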

[19] = target: Cytochrome P450 3A4 (Homo sapiens) (UniProt P08684); experiment: qHTS for inhibitors of CYP3A4 against the NCATS DSHEA and TCM libraries (AID 1919971);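 also: % is scaled to controls: 0 for no effect and ±100 for the full control effect; inhibition lowers luminescence from luciferin made by CYP3A4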
Chain of Cytochrome P450 3A4 (Homo sapiens) (P08684 whole entry, looked up): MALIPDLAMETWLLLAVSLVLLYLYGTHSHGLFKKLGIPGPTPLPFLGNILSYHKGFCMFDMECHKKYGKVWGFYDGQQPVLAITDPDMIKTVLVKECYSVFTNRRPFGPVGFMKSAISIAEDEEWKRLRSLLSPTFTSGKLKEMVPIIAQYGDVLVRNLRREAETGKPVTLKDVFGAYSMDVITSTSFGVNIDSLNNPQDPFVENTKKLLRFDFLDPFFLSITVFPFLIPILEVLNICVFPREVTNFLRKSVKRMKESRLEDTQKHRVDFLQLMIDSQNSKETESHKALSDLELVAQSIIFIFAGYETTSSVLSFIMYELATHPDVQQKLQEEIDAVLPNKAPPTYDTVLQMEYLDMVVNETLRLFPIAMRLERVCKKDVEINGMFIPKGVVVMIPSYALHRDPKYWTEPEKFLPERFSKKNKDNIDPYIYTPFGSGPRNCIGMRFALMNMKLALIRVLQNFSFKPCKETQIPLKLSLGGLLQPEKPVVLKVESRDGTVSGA
Procedure, shortened: as §2

[20] = at 28.7 µM (top of the series), parasite line A
[21] = at 28.7 µM (top of the series), parasite line B
[22] = measured here: PEO1 parental Z-AUC
[23] = at 12.8 µM (top of the series), parasite line A
[24] = at 12.8 µM (top of the series), parasite line B

O=C1OC(c2ccc(O)cc2)(c2ccc(O)cc2)c2ccccc21
inactive: Potency [1] | Potency [2] | activity, negative = inhibition [3, 20] -7.68% | activity, negative = inhibition [3, 21] 10.2% | Potency (3D7)

CC(C)N=C(N)/N=C(\N)Nc1ccc(Cl)cc1
active: Potency ([3]; parasite line A) 1.12 µM | Potency ([3]; parasite line B) 1.58 µM
inactive: Potency [1] | Potency [2]

CC1(C)O[C@@H]2C[C@H]3[C@@H]4C[C@H](F)C5=CC(=O)C=C[C@]5(C)[C@H]4[C@@H](O)C[C@]3(C)[C@]2(C(=O)CO)O1
0.487: Z-AUC ([4]; measured here: PEO4 Z-AUC)
1.77: Z-AUC [4, 22]
inactive: Potency [1] | Potency [2] | Z-AUC [4] 0.212

COc1cc2c(cc1O)CC[C@@H]1[C@@H]2CC[C@]2(C)[C@@H](O)CC[C@@H]12
-0.454: Z-AUC ([4]; measured here: PEO4 Z-AUC)
inactive: Potency [1] | Potency [2] | Z-AUC [4] 0.212
-0.545: Z-AUC [4, 22]

COc1cccc2c1C(=O)c1c(O)c3c(c(O)c1C2=O)C[C@@](O)(C(C)=O)C[C@@H]3O[C@H]1C[C@H](N)[C@H](O)[C@H](C)O1
inactive: Potency [1] | Potency [2]
-2.06: Z-AUC ([4]; measured here: PEO4 Z-AUC)
active: Potency [4] 0.174 µM | Potency ([3]; parasite line A) 3.55 µM | Potency ([3]; parasite line B) 7.08 µM | Potency (3D7) 2 µM
-2.1: Z-AUC [4, 22]

C/C=C/c1ccc(OC)cc1
active: Potency [7] 15.8 µM
inactive: Potency [1] | Potency [2] | outcome [5] | outcome [6] | outcome [8] | outcome [9] | max response [10] -1.84% | outcome [11] | outcome [12] | outcome [13] | outcome [14]

C=C(CC)C(=O)c1ccc(OCC(=O)O)c(Cl)c1Cl
inactive: Potency [1] | Potency [2]
active: Potency ([3]; parasite line A) 12.6 µM

CC(C)(C)CC(C)(C)c1ccc(OCCOCC[N+](C)(C)Cc2ccccc2)cc1
inactive: Potency [1] | Potency [2] | outcome [15] | Potency [16] | Potency [17] | outcome [18]
active: Potency ([3]; parasite line A) 3.55 µM | Potency ([3]; parasite line B) 5.01 µM | Potency (3D7) 1.78 µM

CN(C)CCCOc1nn(Cc2ccccc2)c2ccccc12
inactive: Potency [1] | Potency [2] | outcome [15] | Potency [16] | Potency [17] | outcome [18] | activity, negative = inhibition [3, 23] -0.403% | activity, negative = inhibition [3, 24] -0.662% | Potency (3D7)

CC/C(=C(/CC)c1ccc(O)cc1)c1ccc(O)cc1
0.271: Z-AUC ([4]; measured here: PEO4 Z-AUC)
inactive: Potency [1] | Potency [2] | Z-AUC [4] -0.318 | activity, negative = inhibition [3, 21] -19.4% | Potency (3D7)
-0.188: Z-AUC [4, 22]

NCCCC[C@H](N[C@@H](CCc1ccccc1)C(=O)O)C(=O)N1CCC[C@H]1C(=O)O
inactive: Potency [1] | Potency [2] | activity, negative = inhibition [3, 23] 2.09% | activity, negative = inhibition [3, 24] 0.712% | Potency (3D7)

CCN(CC)C(=O)/C(C#N)=C/c1cc(O)c(O)c([N+](=O)[O-])c1
inactive: Potency [1] | Potency [2] | activity, negative = inhibition [3, 20] -3.14% | activity, negative = inhibition [3, 21] -7.95%

O=c1ccc2ccccc2o1
inactive: Potency [1] | Potency [2] | outcome [19] | outcome [5] | outcome [6] | Potency [7] | outcome [8] | max response [10] 0.354% | outcome [11] | outcome [12] | outcome [13] | outcome [14] | activity, negative = inhibition [3, 20] 10.1% | activity, negative = inhibition [3, 21] 1.35% | Potency (3D7)

Cc1ccc(Nc2c(F)cccc2Cl)c(CC(=O)O)c1
inactive: Potency [1] | Potency [2] | outcome [15] | Potency [17] | outcome [18]

COc1c(C)c2c(c(O)c1C/C=C(\C)CCC(=O)O)C(=O)OC2
-0.0213: Z-AUC [4, 22]
inactive: Potency [1] | Potency [2] | Z-AUC [4] -0.522
-0.309: Z-AUC ([4]; measured here: PEO4 Z-AUC)
active: Potency ([3]; parasite line A) 3.16 µM | Potency ([3]; parasite line B) 3.55 µM | Potency (3D7) 3.55 µM

CCn1cc(C(=O)O)c(=O)c2cnc(N3CCCC3)nc21
inactive: activity, negative = inhibition [1] -13.1% [at 9.52 µM] | activity change, negative = inhibition [2] -6.64% [at 9.73 µM] | activity, negative = inhibition [3, 23] -13.8% | activity, negative = inhibition [3, 24] 2.72% | Potency (3D7)

CCCn1c(=O)[nH]c(=O)c2[nH]cnc21
inactive: Potency [1] | Potency [2] | activity, negative = inhibition [3, 20] -4.05% | activity, negative = inhibition [3, 21] 5.13% | Potency (3D7)

Cc1c2oc3c(C)ccc(C(=O)N[C@@H]4C(=O)N[C@H](C(C)C)C(=O)N5CCC[C@H]5C(=O)N(C)CC(=O)N(C)[C@@H](C(C)C)C(=O)O[C@@H]4C)c3nc-2c(C(=O)N[C@@H]2C(=O)N[C@H](C(C)C)C(=O)N3CCC[C@H]3C(=O)N(C)CC(=O)N(C)[C@@H](C(C)C)C(=O)O[C@@H]2C)c(N)c1=O (I: T[dV]P[Sar][NMeV] / II: T[dV]P[Sar][NMeV]; ester I:1-I:C, II:1-II:C; linker I:N-II:N via Actinocin(9to1))
active: Potency ([3]; parasite line A) 0.0035 µM | Potency ([3]; parasite line B) 0.0063 µM | Potency (3D7) 0.0056 µM
inactive: Potency [1] | Potency [2]
